Measurements from PubChem BioAssay AID431 (Sanford-Burnham Center for Chemical Genomics, 2006).
Hit rate of the full screen: of about 63,000 compounds, about 1,100 (1.7%) were called active. This is one part of a sample in which actives are shown more often than they occur.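 Rule for the calls: active = compounds whose percent cytotoxicity in the single-dose primary screen, scaled between solvent and toxic-drug controls, exceeds 50; inactive = the rest.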 Entries with a potency or affinity are not part of this list.

Experiment: viability loss of HPDE-C7K cells – cell-based, fluorescence, HTS, primary screen (AID 431);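 note: 0% = DMSO solvent wells and 100% = doxorubicin-treated wells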
Conditions: HPDE-C7K KRASV12 cells, Alamar Blue viability, 48 h; at 10 µM; hits give high values

Row | SMILES | cytotoxicity
1 | COc1ccc(C(=O)CSc2nnc(-c3cc4ccccc4cc3O)n2Cc2ccco2)cc1 | 66.1% (active)
2 | CC(C)NC(=O)c1ccccc1-c1nc(-c2ccccc2Cl)no1 | 6% (inactive)
3 | Cc1ccccc1NC(=O)N1CCCC(c2nc(-c3ccc(C(C)C)cc3)no2)C1 (configuration not stated) | 28.5% (inactive)
4 | Cc1ccc2c(c1)[nH]c1c(=O)n(CCCN3CCOCC3)cnc12 | -20.9% (inactive)
5 | COc1cc(S(=O)(=O)N2CCCC3(CCCCC3)C2)ccc1-n1cnnn1 | 76% (active)
6 | O=C(NCC(=O)N(Cc1ccccc1)C(C(=O)NC1CCCC1)c1ccco1)c1ccco1 (configuration not stated) | -6.1% (inactive)
7 | COc1ccc(Br)cc1CNc1ccc(O)cc1 | 50% (active)
8 | COC(=O)COc1cccc(NC(=O)c2ccccc2)c1 | -1.5% (inactive)
9 | NC1=NC(c2ccccc2Cl)n2c(nc3ccccc32)N1 (configuration not stated) | 0.6% (inactive)
10 | O=C(c1cc2ccccn2n1)N1CCCC1 | 8% (inactive)
11 | COc1ccc(OC)c2c(N)c(C#N)c(C(F)(F)C(F)(F)F)nc12 | 2.9% (inactive)
12 | COc1ccc(OC)c(Nc2nc(N)nc(-c3cc4ccccc4o3)n2)c1 | 1.5% (inactive)
13 | CC1CCN(Cc2ccc(NC(=O)CC3Oc4ccccc4NC3=O)cc2)CC1 (configuration not stated) | 0.1% (inactive)
14 | CCC(=O)c1ccc(O)cc1 | -12% (inactive)
15 | CSc1ccccc1NC(=O)c1cnccn1 | -5.1% (inactive)
16 | N#CCCN(CCC#N)C(=O)c1ccc2c(c1)OCO2 | -3.2% (inactive)
17 | Cc1nc2ccc3nc(NC(=O)c4ccc5c(c4)OCCO5)sc3c2s1 | -0.1% (inactive)
18 | O=C(COc1ccccc1)Nc1nc2ccccc2[nH]1 | -1.5% (inactive)
19 | CCOc1ccc(Nc2cc(C)nc(N3CCOCC3)n2)cc1 | -19.5% (inactive)
20 | COc1ccc(OC)c(C2CC(=O)c3c([nH]c(C(=O)OC(C)C)c3C)C2)c1 (configuration not stated) | 51.6% (active)
21 | COc1cc(NC(=O)CCCC(=O)OCC(F)(F)C(F)F)nc(OC)n1 | -2.6% (inactive)
22 | Nc1c(S(=O)(=O)c2cccs2)c2nc3ccccc3nc2n1Cc1cccs1 | -15.3% (inactive)
23 | COc1ccc(CCNC(=O)CCn2c(=O)oc3ccccc32)cc1 | -9.7% (inactive)
24 | NC(=O)CN1C(=O)C(O)(CC(=O)c2ccccc2O)c2ccccc21 (configuration not stated) | -20.7% (inactive)
25 | CC(=O)C1=C(C)OC(N)=C(C#N)C1c1ccco1 (configuration not stated) | -7.5% (inactive)
26 | CN1CC2=Cc3ccccc3OC23Oc2ccccc2C=C3C1 | 60.6% (active)
27 | Cc1ccc(S(=O)(=O)N2CCCCC2)cc1C(=O)c1nccn1C | -13.8% (inactive)
